Reference: PubChem BioAssay (Tox21)
Inconclusive results are not listed. Calls of active or inactive are those of the source. Unless noted, calls come from the whole dose curve.

Key:
[1] = Nuclear factor erythroid 2-related factor 2/antioxidant responsive element (Nrf2/ARE) small molecule agonists: qHTS cell viability counter screen in human keratinocytes (AID 1919968; active = well fitted curve in the direction sought with a large enough effect in the repeat runs; an effect the other way counts as inactive or inconclusive; note: nearly all actives have a fitted effect of over 55% in size)
Outline: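 Viability counter-screen: KeratinoSens reporter cells, DMSO-delivered compounds, 23 h at 37 C, CellTiter-Fluor fluorescence.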

[2] = biological target: Gonadotropin-releasing hormone receptor (Homo sapiens) (UniProt P30968); assay: Human gonadotropin-releasing hormone receptor (GnRHR) small molecule agonists, calcium flux assay in GnRHR-HEK293 cells (AID 1920063); note: nearly all actives have a fitted effect of over 35% in size
Outline: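 Tox21-format agonist screen using human GnRHR-expressing HEK293 cells and a fluorescent calcium dye; kinetic 3-min fluorescence reading after compound addition, 15-point concentration series run in triplicate.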

[3] = G protein-coupled receptor (GPCR) small molecule agonists, calcium flux assay: HEK293 wild type cell line counter screen (AID 1920065)
Outline: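 In this agonist-mode screen, ATP is the positive control and DMSO the vehicle. Cells grow 18 h before a 1 h dye incubation at 37 C; signal is taken at Ex/Em 480/540 over 3 min.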

[4] = p53 small molecule agonists, cell-based qHTS assay with human liver microsomes: qHTS cell viability counter screen (AID 1963579); note: nearly all actives have a fitted effect of over 45% in size
Outline: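 In this multiplexed counter screen, the reporter plates were subsequently treated with CellTiter-Glo so that cell viability, reflected by luminescence, could be recorded for p53RE-bla cells dosed 16 h with compounds under microsomal activation (HLM and NADPH).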

[5] = p53 small molecule agonists, cell-based qHTS assay with rat liver microsomes: qHTS cell viability counter screen (AID 1963580); note: nearly all actives have a fitted effect of over 45% in size
Outline: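 Intracellular ATP, by CellTiter-Glo luminescence, defines viability. HCT-116 p53RE-bla cells, 4,000 per well, were compound-treated in the presence of rat liver microsomes and NADPH for 16 h at 37 C.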

[6] = p53 small molecule agonists, cell-based qHTS assay: qHTS cell viability counter screen (AID 1963581); note: nearly all actives have a fitted effect of over 45% in size
Outline: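 Compounds are pinned onto HCT-116 p53RE-bla cells and left 16 h at 37 C. Following the reporter FRET read, ATP is quantified by CellTiter-Glo luminescence after 30 min at room temperature.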

[7] = biological target: 5-hydroxytryptamine receptor 2A (Homo sapiens) (UniProt P28223); assay: 5-hydroxytryptamine receptor 2A (HTR2A) small molecule antagonists, cell-based qHTS assay (AID 1963586); note: nearly all actives have a fitted effect of over 45% in size
Outline: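 Antagonist-mode intracellular calcium assay: DOI (4 nM) added after 5 min compound pre-incubation at room temperature to dye-loaded HTR2A-CHO cells. Fluorescence followed for 3 min, sampled every second.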

[8] = biological target: 5-hydroxytryptamine receptor 2A (Homo sapiens) (UniProt P28223); assay: 5-hydroxytryptamine receptor 2A (HTR2A) small molecule agonists, cell-based qHTS assay (AID 1963587); note: nearly all actives have a fitted effect of over 30% in size
Outline: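 Kinetic calcium-flux fluorescence (2 min, 1 sec intervals) after compound addition in agonist mode. HTR2A-CHO cells were cultured 18 h, then dye-loaded 1 h at 37 C.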

[9] = biological target: Muscarinic acetylcholine receptor M1 (Homo sapiens) (UniProt P11229); assay: Cholinergic receptor muscarinic 1 (CHRM1) small molecule antagonists, cell-based qHTS assay (AID 1963588); note: nearly all actives have a fitted effect of over 40% in size
Outline: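 CHRM1-CHO calcium-flux assay, antagonist mode. Cells were seeded 18 h, dye-loaded 1 h at 37 C and given compound for 5 min at RT, then acetylcholine was added at 50nM. FDSS fluorescence was read 3 min; 15 concentrations, three runs.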

[10] = biological target: Muscarinic acetylcholine receptor M1 (Homo sapiens) (UniProt P11229); assay: Cholinergic receptor muscarinic 1 (CHRM1) small molecule agonists, cell-based qHTS assay (AID 1963589); note: nearly all actives have a fitted effect of over 35% in size
Outline: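 Stable CHRM1-CHO cells (human receptor) were incubated 18 h, dye-loaded for 1 h at 37 C and exposed to test compounds for agonist activity, with calcium-dependent fluorescence followed kinetically.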

[11] = cAMP Responsive Elements (CRE) small molecule agonists, cell-based qHTS assay (AID 1963590)
Outline: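 FRET-based beta-lactamase readout (LiveBLAzer B/G, 2 h RT) quantified CRE activation in HEK 293T CRE-bla cells after 3 h treatment with DMSO-dissolved compounds.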

[12] = cAMP Responsive Elements (CRE) small molecule antagonists, cell-based qHTS assay (AID 1963591; active = well fitted inhibition curve with a large enough effect in the signal ratio in the repeat runs, not every such curve was filed as active; the % refers to the signal ratio)
Outline: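 qHTS in CRE-bla HEK 293T cells: compound in DMSO, then 0.25 uM NKH477 (final), 3 h at 37 °C/5% CO2; beta-lactamase FRET read-out after 2 h substrate incubation.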

[13] = biological target: Beta-2 adrenergic receptor (Homo sapiens) (UniProt P07550); assay: Adrenergic beta2 receptor (ADRB2) small molecule antagonists, cell-based qHTS assay (AID 1963592); note: series mostly up to about 92 µM; nearly all actives have a fitted effect of over 50% in size
Outline: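 Cells (CHO, stable ADRB2 overexpression) incubated 18-20hr at 37C; compounds added from DMSO; agonist mix (1nM isoproterenol, 100uM IBMX, 25uM Ro-20-1724) added; 0.5hr RT; d2-cAMP and anti-cAMP-cryptate added; 1hr RT; 665/615 nm read.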

[14] = biological target: D(2) dopamine receptor (Homo sapiens) (UniProt P14416); assay: Dopamine D2 receptor (DRD2) small molecule agonists, cell-based qHTS assay (AID 1963594); note: nearly all actives have a fitted effect of over 35% in size
Outline: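 cAMP accumulation in DRD2-HEK293 cells measured by HTRF after 1 h detection; compounds added 10 min before NKH477 (200nM […]) forskolin-analogue stimulation, 30 min at room temperature, with Ro20-1724 present at 0.1 mM final.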

[15] = biological target: D(2) dopamine receptor (Homo sapiens) (UniProt P14416); assay: Dopamine D2 receptor (DRD2) small molecule antagonists, cell-based qHTS assay (AID 1963595; active = well fitted inhibition curve with a large enough effect in the signal ratio in the repeat runs, with a control signal flat; the % refers to the signal ratio)
Outline: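 Antagonism was scored as restored cAMP in HEK293-DRD2 cells. These cells were stimulated with 200 nM NKH477 and 12 nM quinpirole for 30 min at room temperature, in the presence of 0.1 mM Ro20-1724.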

[16] = biological target: KiSS-1 receptor (Homo sapiens) (UniProt Q969F8); assay: Human kisspeptin (KISS1R) small molecule agonists, calcium flux assay in KISS1R-HEK293 cells (AID 1920064; active = well fitted curve in the direction sought with a large enough effect in the repeat runs; an effect the other way counts as inactive or inconclusive)
Outline: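 Intracellular calcium mobilization in KISS1R-HEK293 cells was recorded by fluorescence (Ex/Em 480/540) for 3 min following compound addition to cells pre-loaded 1 h with calcium dye.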

[17] = p53 small molecule agonists, cell-based qHTS assay with human liver microsomes (AID 1963577);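 note: p53 response element beta-lactamase reporter cells with liver microsomes plus NADPH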
Outline: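 16 h, 37 C exposure of p53RE-bla cells to compounds with human liver microsomes and NADPH (0.5 mg/mL final each); detection via LiveBLAzer mixture, 2 h dark at room temperature.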

[18] = p53 small molecule agonists, cell-based qHTS assay with rat liver microsomes (AID 1963578)
Outline: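 With rat liver microsomes and NADPH present (0.5 mg/mL final each), p53RE-bla cells are treated with compound for 16 h at 37 C. LiveBLAzer detection mixture is then applied for 2 h at room temperature in the dark.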

[19] = p53 small molecule agonists, cell-based qHTS assay (AID 1963582; active = well fitted activation curve with a large enough effect in the signal ratio in the repeat runs, not every such curve was filed as active; the % refers to the signal ratio)
Outline: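 Agonist activity was scored from beta-lactamase FRET fluorescence in p53RE-bla cells treated 16 h at 37 C with compounds in DMSO, substrate incubation being 2 h at room temperature.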

[20] = biological target: Beta-2 adrenergic receptor (Homo sapiens) (UniProt P07550); assay: Adrenergic beta2 receptor (ADRB2) small molecule agonists, cell-based qHTS assay (AID 1963593);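 note: CHO cells stably overexpressing human ADRB2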
Outline: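 CHO cells stably over-expressing ADRB2 were plated overnight at 37C, then dosed with compounds plus a stimulation mix containing 100uM IBMX and 25uM Ro-20-1724 for 0.5hr at room temperature. cAMP was measured by HTRF competition, 1hr.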
% is set by controls: 0 for no effect and ±100 for the full control effect.

Sequence of 5-hydroxytryptamine receptor 2A (Homo sapiens) (P28223 whole entry, looked up): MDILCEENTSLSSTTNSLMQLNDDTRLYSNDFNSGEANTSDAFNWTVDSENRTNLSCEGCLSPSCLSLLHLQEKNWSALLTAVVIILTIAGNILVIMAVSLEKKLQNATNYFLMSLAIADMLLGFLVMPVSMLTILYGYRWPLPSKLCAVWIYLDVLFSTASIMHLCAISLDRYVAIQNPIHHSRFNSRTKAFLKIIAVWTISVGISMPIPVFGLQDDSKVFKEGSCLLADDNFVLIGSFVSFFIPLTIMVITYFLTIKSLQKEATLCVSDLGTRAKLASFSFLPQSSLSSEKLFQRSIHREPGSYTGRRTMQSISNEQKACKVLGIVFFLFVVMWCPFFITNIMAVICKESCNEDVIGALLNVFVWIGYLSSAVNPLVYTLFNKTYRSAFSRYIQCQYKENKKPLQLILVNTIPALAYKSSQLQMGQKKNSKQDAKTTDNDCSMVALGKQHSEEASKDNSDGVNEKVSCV
Sequence of Gonadotropin-releasing hormone receptor (Homo sapiens) (P30968 whole entry, looked up): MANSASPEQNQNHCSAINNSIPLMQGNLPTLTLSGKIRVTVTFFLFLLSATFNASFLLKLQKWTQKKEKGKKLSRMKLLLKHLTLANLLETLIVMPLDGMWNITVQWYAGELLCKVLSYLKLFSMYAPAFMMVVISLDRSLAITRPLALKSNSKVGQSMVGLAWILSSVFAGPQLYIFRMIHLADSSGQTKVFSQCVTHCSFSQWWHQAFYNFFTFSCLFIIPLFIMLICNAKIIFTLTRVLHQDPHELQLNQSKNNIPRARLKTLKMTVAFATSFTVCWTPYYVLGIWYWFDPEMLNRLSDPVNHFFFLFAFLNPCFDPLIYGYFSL
Sequence of Muscarinic acetylcholine receptor M1 (Homo sapiens) (P11229 whole entry, looked up): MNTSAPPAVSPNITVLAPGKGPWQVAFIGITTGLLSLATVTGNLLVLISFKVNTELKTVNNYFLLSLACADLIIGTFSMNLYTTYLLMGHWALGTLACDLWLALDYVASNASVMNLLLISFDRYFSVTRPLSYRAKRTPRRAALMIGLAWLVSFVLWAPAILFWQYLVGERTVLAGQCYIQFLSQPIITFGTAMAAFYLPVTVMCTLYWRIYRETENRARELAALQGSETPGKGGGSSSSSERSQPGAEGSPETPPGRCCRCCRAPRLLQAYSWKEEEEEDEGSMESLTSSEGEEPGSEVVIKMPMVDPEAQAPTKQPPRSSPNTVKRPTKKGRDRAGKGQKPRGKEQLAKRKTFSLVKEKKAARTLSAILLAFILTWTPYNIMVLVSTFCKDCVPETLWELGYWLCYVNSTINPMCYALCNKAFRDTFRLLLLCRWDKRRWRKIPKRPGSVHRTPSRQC
Sequence of D(2) dopamine receptor (Homo sapiens) (P14416 whole entry, looked up): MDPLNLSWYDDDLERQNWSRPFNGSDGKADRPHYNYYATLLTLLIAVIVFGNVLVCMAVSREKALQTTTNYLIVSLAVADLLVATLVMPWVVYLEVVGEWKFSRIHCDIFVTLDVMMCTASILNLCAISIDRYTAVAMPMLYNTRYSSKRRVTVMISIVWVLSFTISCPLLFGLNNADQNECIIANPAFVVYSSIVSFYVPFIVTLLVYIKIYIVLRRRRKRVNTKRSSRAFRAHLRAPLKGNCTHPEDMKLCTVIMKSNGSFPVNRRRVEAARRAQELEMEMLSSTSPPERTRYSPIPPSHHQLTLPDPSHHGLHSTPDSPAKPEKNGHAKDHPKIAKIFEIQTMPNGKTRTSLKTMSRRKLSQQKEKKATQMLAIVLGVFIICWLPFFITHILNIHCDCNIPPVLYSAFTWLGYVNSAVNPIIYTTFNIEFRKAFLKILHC
Sequence of Beta-2 adrenergic receptor (Homo sapiens) (P07550 whole entry, looked up): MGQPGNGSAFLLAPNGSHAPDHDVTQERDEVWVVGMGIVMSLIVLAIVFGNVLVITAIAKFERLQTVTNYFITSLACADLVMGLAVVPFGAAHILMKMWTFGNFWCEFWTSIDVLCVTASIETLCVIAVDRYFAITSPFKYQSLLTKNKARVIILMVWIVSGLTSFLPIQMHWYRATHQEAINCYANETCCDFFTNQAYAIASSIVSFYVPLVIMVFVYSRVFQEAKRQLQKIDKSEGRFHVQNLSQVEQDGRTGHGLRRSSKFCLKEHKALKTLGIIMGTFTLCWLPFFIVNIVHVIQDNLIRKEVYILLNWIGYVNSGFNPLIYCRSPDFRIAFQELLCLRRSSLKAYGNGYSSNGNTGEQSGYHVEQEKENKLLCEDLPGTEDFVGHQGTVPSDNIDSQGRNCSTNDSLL
Sequence of KiSS-1 receptor (Homo sapiens) (Q969F8 whole entry, looked up): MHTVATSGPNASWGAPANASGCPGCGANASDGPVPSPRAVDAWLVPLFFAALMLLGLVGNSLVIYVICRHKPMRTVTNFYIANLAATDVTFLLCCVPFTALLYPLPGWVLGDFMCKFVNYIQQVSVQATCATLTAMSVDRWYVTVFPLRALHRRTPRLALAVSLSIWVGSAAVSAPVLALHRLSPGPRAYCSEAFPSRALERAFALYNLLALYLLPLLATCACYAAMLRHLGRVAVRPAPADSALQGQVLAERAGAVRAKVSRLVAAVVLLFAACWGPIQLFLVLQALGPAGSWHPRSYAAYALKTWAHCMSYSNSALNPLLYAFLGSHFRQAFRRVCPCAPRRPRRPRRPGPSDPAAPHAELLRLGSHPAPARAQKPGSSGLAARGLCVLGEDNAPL

O=S1(=O)N=C(O)c2ccccc21
inactive: Potency [1] | Potency [2] | Potency [3] | Potency [4] | Potency [5] | Potency [6] | Potency [7] | Potency [8] | Potency [9] | Potency [10] | Potency [11] | Potency [12] | Potency [13] | Potency [14] | Potency [15]

CCCC(=O)O[C@]1(C(=O)COC(=O)CC)CC[C@H]2[C@@H]3CCC4=CC(=O)CC[C@]4(C)[C@H]3[C@@H](O)C[C@@]21C
inactive: activity change, negative = cytotoxicity [1] -1.05% [at 19 µM] | activity change [2] 1.71% [at 11.8 µM, hits give high values] | activation [3] -0.97% [at 11.8 µM] | activity change, negative = cytotoxicity [4] 0.226% [at 13.5 µM] | activity change, negative = cytotoxicity [5] 1.95% [at 13.5 µM] | activity change, negative = cytotoxicity [6] -11% [at 13.5 µM] | activity, negative = inhibition [7] -43.5% [at 12.7 µM] | activation [8] 1.9% [at 15.9 µM] | activity, negative = inhibition [9] 0.329% [at 12.6 µM] | activity change, negative = inhibition [12] 0.328% [at 18.9 µM] | activity change, negative = inhibition [13] 0.289% [at 19 µM] | activation [14] 3.82% [at 19 µM] | activity change, negative = inhibition [15] -0.509% [at 18.9 µM]

COC(C)(C)CC(C)=O
inactive: Potency [1] | Potency [16] | Potency [3] | Potency [17] | Potency [18] | Potency [4] | Potency [5] | Potency [6] | Potency [19] | Potency [8] | Potency [9] | Potency [10] | Potency [11] | Potency [12] | Potency [13] | Potency [20] | Potency [14] | Potency [15]

CC(=O)CCc1ccc(OC(C)=O)cc1
inactive: Potency [1] | Potency [2] | Potency [17] | Potency [18] | Potency [4] | Potency [5] | Potency [6] | Potency [19] | Potency [7] | Potency [8] | Potency [9] | Potency [10] | Potency [11] | Potency [12] | Potency [13] | Potency [14] | Potency [15]

COc1nc(N)nc2c1ncn2[C@@H]1O[C@H](CO)[C@@H](O)[C@@H]1O
inactive: Potency [1] | Potency [16] | Potency [3] | Potency [17] | Potency [18] | Potency [4] | Potency [5] | Potency [6] | Potency [19] | Potency [7] | Potency [8] | Potency [9] | Potency [11] | Potency [12] | Potency [20] | Potency [14]
